Source: PubChem BioAssay (NCI)
Where “and” joins values, the source holds several entries; their conditions need not be identical. Equal values may be shown once. This is part of a sample that, as a whole, favours compounds with a hit. Of some 83,000 tested, about 20% had one in any assay.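 Interpretation: 100, growth as untreated; towards 0, rising growth inhibition; 0, no net growth; 0 to -100, cell death. Compounds scoring below 10 were considered active.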 Calls of active or inactive are those of the source.

system: HL-60(TB) leukemia; test: NCI-60 one-dose screen, 48 h (100 = growth as untreated, 0 = no growth, -100 = all killed); settings: 10 µM unless noted

Structure (SMILES)	growth
C=CCOc1c(Br)cc(Br)cc1Br	76.2% (inactive)
O=C1N/C(=N/O)S/C1=C/c1cn(-c2ccccc2)nc1-c1ccccc1	117% (inactive)
NC(N)=NC1CCCCC1	94.4% (inactive)
Cc1ccc(/C=C2\CN(Cc3cn(CCNc4ccnc5cc(Cl)ccc45)nn3)C/C(=C\c3ccc(C)cc3)C2=O)cc1	-28.8% (active)
Nc1ncnc2nc(Br)[nH]c12	90.3% (inactive)
CCOC(=O)NCCc1nc2c([nH]1)c(=O)n(C)c(=O)n2C	124% (inactive)
COc1cc(/C=C/C(=O)C(C(=O)/C=C/c2ccc(OC(=O)CCNC34CC5CC(CC(C5)C3)C4)c(OC)c2)C(=O)CCNC23CC4CC(CC(C4)C2)C3)ccc1OC(=O)CCNC12CC3CC(CC(C3)C1)C2 (stereo not given)	-30.3% (active)
CCOC(=O)C1CC(=O)c2cc(OC)c(OC)cc2C1 (stereo not given)	97.6% (inactive)
CCCCCCCC[Si](OCC)(OCC)OCC	94.3% (inactive)
COc1cccc(-c2nc3sccn3c2-c2ccnc(NCCCNS(=O)(=O)c3ccccc3)n2)c1	39.9% (inactive)
C=C1C(=O)O[C@H]2[C@H]1CC/C(COC(=O)C(=O)c1cn(C)c3ccc(Cl)cc13)=C\CC[C@@]1(C)O[C@@H]21	-35.1% (active)
COc1ccc(-c2nc(-c3ccccn3)c(-c3ccccn3)n2CC(C)C)cc1OC1CCCC1	-43.5% (active)
CCn1nc(-c2ccccn2)c2cccnc2c1=S	37.4% (inactive)
CCc1ccc(C(=O)/C=C/C23c4ccccc4C(c4ccccc42)C2C(=O)NC(=O)C23)cc1 (stereo not given)	-12.3% (active)
CC1(C)S(=O)(=O)OCCOS1(=O)=O	95.6% (inactive)
NC(=O)c1cc2c3ccccc3ccn2c1-c1ccccc1	-3.94% (active)
COc1cc(-c2c3c(c(Br)n2Cc2ccccc2)-c2nc(N)sc2CC3)cc(OC)c1OC	68.4% (inactive)
CCCCOc1ccc(/C=N/NC(N)=S)cc1	60.5% (inactive)
O=C1c2ccccc2-c2c1nc1ccccc1[n+]2[O-]	101% (inactive)
Clc1cc(Cl)cc(N2N=C(c3cccc(Nc4ccncc4)c3)CC2c2ccc3c(c2)OCO3)c1 (stereo not given)	8.01% (active)

Structure (SMILES)	growth
CC(NC(N)=S)c1ccccc1 (stereo not given)	96.7% (inactive)
CCN(CC)S(=O)(=O)c1cccc(-c2ccc3c(NC(=O)C4CC4)n[nH]c3c2)c1	10.3% [6.25 µM] (inactive)
COc1cccc(-c2nn(-c3ccccc3)cc2-c2ccnc(NCCCNC(=O)c3ccc(F)cc3)c2)c1	19.3% (inactive)
CC(=O)N1C(=S)NC(=O)C1Cn1c(-c2ccccc2)nc2ccccc21 (stereo not given)	98.9% (inactive)
O=[N+]([O-])c1ccc(S(=O)Cc2ccccc2)c([N+](=O)[O-])c1 (stereo not given)	56.4% (inactive) and -7.5% (active)
COC(=O)CCC(=O)C(=O)OC	-21% [10 mM] (active)
NNC(=O)c1nc(N)n(-c2ccc(S(N)(=O)=O)cc2)n1	99.5% (inactive)
Nc1c2c(nc3ccc(Br)cc13)CC(c1ccccc1)CC2=O (stereo not given)	10.7% (inactive)
Cn1c(=O)c2[nH]c(N/N=C/c3ccccc3Br)nc2n(C)c1=O	106% (inactive)
CCNCc1ccncc1	95.8% (inactive)
C[C@H]1[C@H](C)CC[C@]2(C(=O)Nc3ccc4ncccc4c3)CC[C@]3(C)C(=CC[C@@H]4[C@@]5(C)CCCNC(C)(C)[C@@H]5CC[C@]43C)[C@H]12	-45.2% (active)
CC(C)N=c1cc2n(-c3ccc(Cl)cc3)c3ccccc3nc-2cc1Nc1ccc(Cl)cc1	-6.14% (active) and -2.06% (active) and -36.3% (active)
CCCCN(CCCC)CCCO	95.5% (inactive)
CCOC(=O)C1=C(NC)OCC1=O	91.7% (inactive)
COCCn1cc(-c2nc(-c3cccnc3)cs2)c2cc(F)ccc21	93.4% (inactive)
COc1cc2c(cc1-c1c(C)noc1C)ncc1nc(C3CCOCC3)n([C@H](C)COC(F)F)c12	27.5% (inactive)
CC(C)(C)c1ccc(O)c(CNC2CCCCC2)c1	74.8% (inactive) and 77.1% (inactive)
CNC(=O)c1cccc(-c2ccc3c(N4CCOC[C@@H]4C)nc(N4CCOC[C@@H]4C)nc3n2)c1	28.2% (inactive) and 7.66% (active)
COc1ccc(C2=CC(c3cc(OC)c(OC)c(OC)c3)NC(=O)N2)cc1OC (stereo not given)	2.95% (active)
COc1ccccc1P(c1ccccc1OC)c1ccccc1OC	101% (inactive)
